The assay is described as follows: M. tuberculosis growth inhibition, HTS (AID 1259417).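 Further: bacteria grown with compound for 5 days at 37 °C.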 Conditions: stronger effect = higher value, concentration not given here.
Setting [1] is: M. tuberculosis DsRed fluorescence growth inhibition.
[2] abbreviates: M. tuberculosis growth inhibition.

In general, inhibition refers to the relative decrease from the control value, in per cent.

About 760 (69%) of roughly 1,100 compounds were called active. How the calls were made is not given here. So high a share suggests a set chosen from earlier hits. Some of the results follow.

Take `Cc1ccc(NC(=O)COc2ccc(-n3ccnc3)cc2)cc1Cl`: the inhibition is -9.16% (inactive) under setting [1] and -12.4% under setting [2].

For `COC(=O)c1ccc(OCC(=O)Nc2ccccc2F)cc1`, the inhibition is, setting by setting: under setting [1], 14.1% (active); under setting [2], 74.2%.

Take `O=C(C=Cc1cccs1)N(CCCn1ccnc1)c1nc2ccccc2s1`: the inhibition by setting is: under setting [1], 98.3% (active); under setting [2], 99.1%.

On to `CCCC(=O)OCCNc1cc(SCc2ccco2)c2nonc2c1[N+](=O)[O-]`, for which the inhibition is, setting by setting: under setting [1], 22% (inactive); under setting [2], 21%.

`COc1ccc(OCC(=O)Nc2ccc(I)cc2C)cc1`: the inhibition is 22% (active) under setting [1] and 56.8% under setting [2].

`CC(NC(=O)c1ccc([N+](=O)[O-])o1)C12CC3CC(CC(C3)C1)C2` (stereo not drawn): the inhibition is, setting by setting: under setting [1], 70% (active); under setting [2], 75.5%.

In the case of `Cc1cc(Cl)cc2sc(N(CCCn3ccnc3)C(=O)c3ccco3)nc12`, the inhibition was 97.5% (active) under setting [1] and 98.4% under setting [2].

For the molecule `CC(C)(C)c1ccc(C(=O)Nc2nnc(-c3ccncc3)o2)cc1`, the inhibition was 64.6% (active) under setting [1] and 77.1% under setting [2].

Turning to `COc1cc2cc(-c3nc4ccccc4[nH]3)c(N)nc2cc1OC`, the inhibition was 93.9% (active) under setting [1] and 94% under setting [2].

As to `CCOC(=O)COc1ccc2c(=O)c(-c3ccccc3OC)coc2c1`, the inhibition was 10.9% (inactive) under setting [1] and 27% under setting [2].

For `NC(=O)c1c(NC(=O)c2ccc(COc3ccccc3Cl)cc2)sc2c1CCCC2`, the inhibition reads like this: under setting [1], -7.68% (inactive); under setting [2], -40%.

In the case of `CCOC(=O)COc1ccc2c(=O)c(-c3ccc(OC)cc3)c(C)oc2c1`, the inhibition was 83.6% (active) under setting [1] and 94% under setting [2].

Regarding `O=C(c1ccc(Cl)cc1)c1ccc(OCC(O)CN2CCN(Cc3ccccc3)CC2)cc1` (stereo not drawn), the inhibition is 8.82% (inactive) under setting [1] and -14% under setting [2].

As for `Cc1ccc(C)c(-c2nnc(NC(=O)C3CC3)o2)c1`, the inhibition runs as follows: under setting [1], 51.8% (active); under setting [2], 83.4%.

Take `Cc1ccc(C(=O)NCCC2=CCCCC2)cc1Br`: the inhibition under setting [1] is 86.6% (active) and the inhibition under setting [2] is 67.2%.

For `OC(COc1ccccc1Cl)CN1CCN(C(c2ccccc2)c2ccccc2)CC1` (stereo not drawn), the inhibition is -4.97% (inactive) under setting [1] and -9.36% under setting [2].

As for `CC(=O)c1cccc(Nc2cc(C)nc3c2ccc2ccccc23)c1`, the inhibition by setting is: under setting [1], 10.9% (inactive); under setting [2], -33.8%.

For the molecule `Cc1ccc(NC(=O)C(C)NS(=O)(=O)c2ccc(Cl)cc2)cc1Cl` (stereo not drawn), the inhibition reads like this: under setting [1], 2.64% (inactive); under setting [2], -8.36%.

Take `Cc1c(C)n2c3c(=O)[nH]c(=O)n(C)c3nc2n1-c1ccccc1O`: the inhibition under setting [1] was 97.2% (active) and the inhibition under setting [2] was 92.8%.

As for `O=C(OCn1nnc2ccccc2c1=O)c1ccccc1`, the inhibition under setting [1] is 40.5% (active) and the inhibition under setting [2] came out at 44.9%.

Regarding `O=C(Nc1nnc(-c2cccs2)o1)c1ccco1`, the inhibition under setting [1] was -2.8% (inactive) and the inhibition under setting [2] is -18.4%.

As to `O=C(Nc1nnc(-c2ccc(Cl)s2)o1)C1CCCCC1`, the inhibition is, setting by setting: under setting [1], 49.3% (active); under setting [2], 59.3%.

Regarding `CC1=NN(C(=O)c2ccccc2)C(O)(c2ccncc2)C1` (stereo not drawn), the inhibition by setting is: under setting [1], 97.7% (active); under setting [2], 94.3%.

On to `O=C(/C=C/c1ccco1)Nc1nc(-c2ccccn2)cs1`, for which the inhibition is, setting by setting: under setting [1], 88.5% (active); under setting [2], 89%.

Turning to `O=C(OCn1nnc2ccccc2c1=O)c1ccco1`, the inhibition runs as follows: under setting [1], 20.6% (active); under setting [2], 47%.

Consider `CCn1cc(C(=O)O)c(=O)c2cc(F)c(N3CCNCC3)cc21`, for which the inhibition under setting [1] is 96.6% (active) and the inhibition under setting [2] turned out to be 97%.

Regarding `Cc1ccc(C)c(-c2nnc(NC(=O)C3=COCCO3)o2)c1`, the inhibition is -4.83% (inactive) under setting [1] and -2.72% under setting [2].

For the molecule `CCCc1cc(-c2nc(-c3ccc(Br)cc3)cs2)ccn1`, the inhibition was 98.5% (active) under setting [1] and 100% under setting [2].

As for `CC(C)C(=O)Nc1nnc(-c2ccccc2)o1`, the inhibition under setting [1] was 1.9% (inactive) and the inhibition under setting [2] turned out to be 2.21%.

As for `CCCn1c(CNc2ccccc2O)nc2ccccc21`, the inhibition reads like this: under setting [1], 99.4% (active); under setting [2], 100%.

For the molecule `CC(C)(C)NC(=O)COC(=O)c1snc(C(=O)NC2CCCCC2)c1N`, the inhibition is, setting by setting: under setting [1], 21.4% (active); under setting [2], 66.6%.

As for `CCOc1ccc(Nc2nc(NCc3ccco3)c3ccccc3n2)cc1`, the inhibition is, setting by setting: under setting [1], 65.7% (active); under setting [2], 78.4%.

As for `CCOC(=O)CSc1cc(C)nc2ccc(C)cc12`, the inhibition was 96.8% (active) under setting [1] and 99.3% under setting [2].

With `CSc1cccc(-c2nnc(NC(=O)c3ccc([N+](=O)[O-])s3)o2)c1`, the inhibition under setting [1] was 13% (active) and the inhibition under setting [2] was 56.8%.

Consider `COc1cc(NC(=O)CC23CC4CC(CC(C4)C2)C3)ccc1NC(=O)c1ccco1`, for which the inhibition under setting [1] is -10.9% (inactive) and the inhibition under setting [2] worked out at -3.8%.

`CCOC(=O)Cc1c(C)nc2c(-c3cccc(Br)c3)c[nH]n2c1=O`: the inhibition reads like this: under setting [1], 98.3% (active); under setting [2], 97.9%.

For the molecule `C=CCOC(=O)COc1ccc2cc(-c3ccc(Cl)cc3)c(=O)oc2c1`, the inhibition runs as follows: under setting [1], 98.9% (active); under setting [2], 99.5%.

In the case of `CCC(C)Oc1ccc(C(=O)NC(=S)Nc2ccc3c(c2)COC3=O)cc1` (stereo not drawn), the inhibition is, setting by setting: under setting [1], 30.7% (active); under setting [2], 25.2%.

Regarding `CC(C)N=c1cc2n(-c3ccc(Cl)cc3)c3ccccc3nc-2cc1Nc1ccc(Cl)cc1`, the inhibition under setting [1] is 100% (active) and the inhibition under setting [2] came out at 99.5%.

On to `CCOC(=O)c1ccc(NC(=O)CSc2nnc(-c3ccc(OC)cc3)o2)cc1`, for which the inhibition under setting [1] is 18.2% (active) and the inhibition under setting [2] worked out at 56.7%.

With `COc1cccc(-c2nnc(NC(=O)c3cccc(F)c3)o2)c1`, the inhibition was 89.3% (active) under setting [1] and 93.2% under setting [2].

Regarding `Cc1ccc(C)c(-c2nnc(NC(=O)C(C)(C)C)o2)c1`, the inhibition by setting is: under setting [1], 84.1% (active); under setting [2], 83.8%.

Turning to `CCc1ccc(Nc2nnc(SCC(=O)Nc3cccnc3Cl)s2)cc1`, the inhibition is 7.74% (inactive) under setting [1] and 23.1% under setting [2].

Consider `O=C(CSc1nnc(-c2cccs2)o1)OC1CCCCC1`, for which the inhibition was 28.2% (active) under setting [1] and 52.1% under setting [2].

For the origin of these results see PubChem BioAssay AID1259417 (TB Discovery Research, Infectious Disease Research Institute, 2018).
